Data from PubChem BioAssay AID2314 (National Center for Advancing Translational Sciences (NCATS), 2010).
About 37,000 (12%) of roughly 300,000 compounds were called active. The sample holds actives, similar compounds and a random draw of the others, so the mix is not that of the screen. No stated cut-off is given here; in the data, active means max response mostly above about 13% (no sharp cut-off); inactive means mostly below about 14%.

Assay: Cycloheximide Counterscreen for Small Molecule Inhibitors of Shiga Toxin; further: read at 38.3 µM for the half of the compounds with a filed dose; 0% is about no effect
Settings: cell reporter, cycloheximide protein synthesis inhibition counterscreen; active compounds read high
In the case of `O=C(CN1C(=O)S/C(=C\c2ccccc2F)C1=O)NCCCn1ccnc1`, the max response is reported as -0.628% (inactive).
With `Cc1ccc(S(=O)(=O)NC(=O)Nc2nc(-c3ccc(F)c(F)c3)cs2)cc1` the max response was 19.2% (active).
With `O=C(CSc1nc2ccccc2[nH]1)c1cccs1` the max response was 47.2% (active).
In the case of `Cc1occc(=O)c1OCc1c(Cl)cccc1Cl`, the max response is reported as 0.434% (inactive).
For `Cc1cc(=O)n2nc(N3CCCC(C(=O)NCc4cccc(Cl)c4)C3)sc2n1` (stereo not drawn), the max response was -3.8% (inactive).
In the case of `COc1ccc(Nc2ncnc3ccc(Br)cc23)c(OC)c1`, the max response is reported as 26.7% (active).
In the case of `Cc1ccc(NC(=O)Nc2cccnc2)cc1`, the max response is reported as 24.6% (active).
For `COc1cc(C(C)=O)ccc1OC(=O)CN1C(=O)c2ccccc2C1=O`, the max response was -2.6% (inactive).
In the case of `NC(=O)N/N=C\c1cccs1`, the max response is reported as 5.02% (inactive).
With `CCCCc1ccc(NC(=O)NCc2cccnc2)cc1` the max response was 16% (inactive).
With `CCN(CC)C(=O)C(=O)Nc1cccc(Br)c1` the max response was 36.1% (active).
In the case of `S=c1nc2ccccc2c2nc(-c3cccnc3)[nH]n12`, the max response is reported as -3.11% (inactive).
With `COc1cccc(CN2CCN(Cc3ccc4cccc(F)c4n3)CC2CCO)c1` (stereo not drawn) the max response was -3.47% (inactive).
For `COc1ccc(CCNC(=O)c2c(C)nn(-c3ccccc3)c2Cl)cc1`, the max response was -2.65% (inactive).
In the case of `CSc1nsc(SCC(=O)Nc2cc(C(=O)O)ccc2C)n1`, the max response is reported as 1.8% (inactive).
In the case of `COC(=O)c1c(NC(=O)c2cccs2)sc2c1CCCC2`, the max response is reported as 9.75% (inactive).
With `CC1CCCCN1C(=S)NCc1ccccc1` (stereo not drawn) the max response was 0.333% (inactive).
With `CCN1CCN(c2cc3nc(C)n(Cc4ccccc4)c(=O)c3cc2NC(=O)c2ccccc2F)CC1` the max response was -3.92% (inactive).
With `CCc1ccc2nc(Nc3ncc(C(C)=O)c(C)n3)nc(C)c2c1` the max response was 4.49% (inactive).
For `NC(=O)NC(=O)CSc1nc2cc([N+](=O)[O-])ccc2n1-c1cccc(C(F)(F)F)c1`, the max response was -1.36% (inactive).
In the case of `Cc1nc(-c2nnc(SCC(=O)Nc3cc(C(F)(F)F)cc(C(F)(F)F)c3)n2C)cs1`, the max response is reported as -0.852% (inactive).
In the case of `CC(=O)Nc1cccc(NC(=O)c2ccc3c(c2)CCN3S(C)(=O)=O)c1`, the max response is reported as 2.48% (inactive).
With `COc1ccc(/C=N/N=C/c2c[nH]c(=O)c(C#N)c2Nc2ccccc2)cc1` the max response was -2.7% (inactive).
With `COc1cccc(NC(=O)C2CCCN(c3ncnc4c3nc3n4CCCCC3)C2)c1` (stereo not drawn) the max response was 9.28% (inactive).
With `COCCCNC(=O)[C@H]1N2C(=O)c3ccccc3C2SC1(C)C` (stereo partly drawn) the max response was -1.51% (inactive).
With `CCCC1OC23CCCCC2C(C#N)(C#N)C1(C#N)C(=N)O3` (stereo not drawn) the max response was -1.48% (inactive).
In the case of `Cc1ccccc1NC(=O)C1CCCN(C(=O)NCc2ccccc2)C1` (stereo not drawn), the max response is reported as -2.13% (inactive).
For `CSc1cccc(NC(=O)C2CCCN2S(=O)(=O)c2ccc3c(c2)CCC(=O)N3)c1` (stereo not drawn), the max response was 25.7% (active).
In the case of `CC(NCCc1ccc(S(N)(=O)=O)cc1)C(=O)NCc1ccccc1` (stereo not drawn), the max response is reported as 2.64% (inactive).
With `Cc1cccc(-c2nc(Nc3ccc(O)cc3)c3ccccc3n2)c1` the max response was -0.236% (inactive).
For `COc1cc(NC(=O)C2CCN(c3cnccn3)CC2)cc(OC)c1`, the max response was -1.38% (inactive).
With `CN1CCN(CC(=O)Nc2cccc([N+](=O)[O-])c2)CC1` the max response was 1.18% (inactive).
In the case of `COc1ccc(Cl)cc1C(=O)NCc1cn(C)nc1C`, the max response is reported as -4.09% (inactive).
In the case of `N/C(=N\OC(=O)c1ccc([N+](=O)[O-])cc1)c1ccccn1`, the max response is reported as 42.7% (active).
In the case of `O=C(NNS(=O)(=O)c1ccccc1C(F)(F)F)c1cc2ncc(C(F)(F)F)cc2s1`, the max response is reported as -2.52% (inactive).
In the case of `S=c1[nH]nc(-c2ccco2)n1/N=C/c1ccc(Br)s1`, the max response is reported as 1.13% (inactive).
With `Cc1ccccc1N1CCN(C2CCCN(C(=O)c3cn4c(C)cccc4n3)C2)CC1` (stereo not drawn) the max response was -1.34% (inactive).
With `COc1cccc(NS(=O)(=O)c2ccc(-c3coc(C)n3)cc2)c1` the max response was 15.9% (inactive).
For `COc1ccc(OC)c(CNC(=O)CCc2nc(-c3cccs3)no2)c1`, the max response was -2.6% (inactive).
For `CCc1cccc(C)c1NS(=O)(=O)c1cc(Br)cnc1N`, the max response was -7.68% (inactive).
For `Cc1ccc(S(=O)(=O)N2CCC(C)CC2)cc1C(=O)NCc1ccccn1`, the max response was 5.45% (inactive).
In the case of `CCOC(=O)c1nnn2c1nc(N1CCN(c3ccccc3)CC1)c1ccccc12`, the max response is reported as -4.05% (inactive).
In the case of `O=C(O)c1ccc(NC(=O)C2CCCCC2)cc1`, the max response is reported as -1.35% (inactive).
In the case of `C=CCn1c(SCc2ccc(C(=O)NCCO)cc2)nc2ccccc2c1=O`, the max response is reported as 0.679% (inactive).
With `COc1ccc(C)cc1N(C(=O)Cn1nnc(-c2ccc(C)o2)n1)C(C(=O)NC1CCCC1)c1ccncc1` (stereo not drawn) the max response was -6.77% (inactive).
In the case of `Cc1cc2c(cc1C)NC(c1ccccn1)C1=C(CC(C)(C)CC1=O)N2` (stereo not drawn), the max response is reported as 28% (active).
For `O=C(c1cc2ccccc2o1)N1CCN(c2cccc(C(F)(F)F)c2)CC1`, the max response was -3.72% (inactive).
In the case of `COc1ccccc1CC(=O)Nc1ccc(F)cc1F`, the max response is reported as -2.45% (inactive).
For `S=c1[nH]c(-c2cccs2)cn1-c1ccccc1`, the max response was 34.1% (active).
With `O=C(NCc1cn2ccsc2n1)Nc1ccc(Cl)cc1` the max response was 1.41% (inactive).
In the case of `CC(NCc1cccs1)C(=O)Nc1cc(Cl)cc(Cl)c1` (stereo not drawn), the max response is reported as -2.66% (inactive).
For `C=CCC1(C#N)C(=S)NC(C)=C(C(=O)OCC)C1c1ccccc1` (stereo not drawn), the max response was -1.77% (inactive).
With `CC(=O)Nc1nc(N(C)C)nc(N(C)C)n1` the max response was 26.5% (active).
For `CCSc1nsc(NC(=O)Nc2cccc(C(C)=O)c2)n1`, the max response was 47.8% (active).
For `C#CCSc1nnc(-c2sc3ccccc3c2Cl)o1`, the max response was 46.5% (active).
With `Cc1ccc(OCCCC(=O)N2CCOCC2)c(C)c1` the max response was 51.4% (active).
For `O=C(CSc1ncn[nH]1)Nc1nc(-c2cccc([N+](=O)[O-])c2)cs1`, the max response was 2.28% (inactive).
In the case of `C/C(=N/NC(=O)C1COc2ccccc2O1)c1ccco1` (stereo not drawn), the max response is reported as 4.02% (inactive).
For `COc1cccc(CNc2ncc(-c3ccccc3)n2C)c1`, the max response was 23.9% (active).
For `CCSc1nc2sc3c(c2c(=O)n1-c1ccc(C)cc1)CCN(C)C3`, the max response was -1.97% (inactive).
With `O=C(CCCc1ccccc1)NCc1ccccc1` the max response was 28.4% (active).
For `O=C(O)CCCC(=O)Nc1ccc(Oc2cccc(C(F)(F)F)c2)nc1`, the max response was 5.78% (inactive).
For `CCn1c(=O)n(CC)c2cc(N3CCCC3)c(NC(=O)c3ccccc3Br)cc21`, the max response was -1.85% (inactive).
For `COc1ccc2c(c1OC)C(=O)c1ccccc1C2=O`, the max response was 2.67% (inactive).
In the case of `S=c1[nH]ccn1-c1ccc(Cl)cc1`, the max response is reported as -4.55% (inactive).
In the case of `COC(=O)C1=CN(c2ccc(F)c(F)c2)C=C(C(=O)OC)C1c1ccc([N+](=O)[O-])cc1`, the max response is reported as 4.1% (inactive).
For `Cc1nnc(NC(=O)CCCOc2ccccc2)s1`, the max response was -3.73% (inactive).
In the case of `O=C1NC(Nc2nc3ccccc3s2)(C(F)(F)F)C(=O)N1C1CCCCC1` (stereo not drawn), the max response is reported as 0.879% (inactive).
With `Cc1cc(N/N=C\c2ccc(Br)cc2)nc(-n2nc(C)cc2C)n1` the max response was -2.43% (inactive).
With `Cc1ccc(CC2C(=O)N(c3ccc(F)cc3)C(=O)C2C)cc1` (stereo not drawn) the max response was 7.99% (inactive).
With `COc1cc(-c2cc(C(=O)OCC(=O)Nc3ccc4c(c3)OCO4)c3ccccc3n2)cc(OC)c1OC` the max response was 4.65% (inactive).
With `Cc1cc2c(cc1C)N(Cc1ccccc1)C1=NCCCN12` the max response was -2.27% (inactive).
For `CCCCc1ccc(NC(=S)NCCCN2CCOCC2)cc1`, the max response was 12% (inactive).
For `C/C(=N\Nc1nc(Nc2ccccc2)nc(N2CCOCC2)n1)c1cccs1`, the max response was 14.5% (inactive).
For `O=C(OCC(=O)N1CCN(C(=O)c2ccco2)CC1)c1ccccc1Cc1ccccc1`, the max response was 34.9% (inactive).
For `CC(C)CC[n+]1ccn(C2=C([O-])c3ccccc3C(=O)/C2=N\S(=O)(=O)c2ccccc2)c1`, the max response was -1.98% (inactive).
With `N#C/C(=C/c1ccc(Cl)cc1)NC(=O)c1ccccc1` the max response was 17.9% (inactive).
In the case of `N#C/C(=C\c1ccc(N2CCOCC2)o1)C(=O)N1CCOCC1`, the max response is reported as 1.71% (inactive).
With `CCN1CCN(C(=O)CSc2ccc(C)cc2)CC1` the max response was 15.7% (active).
With `Cc1ccc(OCC(=O)NC(C)c2ccccc2)cc1C` (stereo not drawn) the max response was -1.54% (inactive).
For `COC(=O)Nc1nc2ccc(Sc3ccccc3)cc2[nH]1`, the max response was 27.6% (active).
For `COc1ccc(C(=O)NC2CCN(C(=S)Nc3ccccc3)CC2)cc1`, the max response was -4.48% (inactive).
In the case of `CCOC(=O)[C@@H]1[C@H]2COc3cc(OC)ccc3[C@H]2N2C(=O)N(c3ccc(F)cc3)C(=O)[C@]12C`, the max response is reported as 0.485% (inactive).
With `NS(=O)(=O)c1ccc2nc(NC(=O)CS(=O)(=O)c3ccc(F)cc3)sc2c1` the max response was 1.51% (inactive).
In the case of `COc1ccc(-c2csc(Nc3ccccn3)n2)cc1`, the max response is reported as 40.4% (active).
With `FC(F)(F)c1cc(-c2ccco2)nc(NCc2ccc(Cl)cc2)n1` the max response was -4.49% (inactive).
In the case of `c1ccc(Nc2nc(N3CCOCC3)c3ccccc3n2)cc1`, the max response is reported as 3.89% (inactive).
With `CN(C)CCCN(C(=O)c1ccc(S(=O)(=O)N2CCCc3ccccc32)cc1)c1nc2ccc(F)cc2s1` the max response was 0.524% (inactive).
With `c1csc(-c2nc(-c3ccncc3)no2)c1` the max response was 29.3% (active).
In the case of `CC(=O)N/N=C/c1cc2c(cc1[N+](=O)[O-])OCO2`, the max response is reported as -3% (inactive).
For `CC(C)(C)c1ccc(C(=O)N2CCN(CCNC(=O)C(=O)Nc3ccc(F)cc3)CC2)cc1`, the max response was 5.93% (inactive).
For `Brc1ccc2ncnc(NCc3cccnc3)c2c1`, the max response was 8.06% (inactive).
In the case of `C/C(=N/NS(=O)(=O)c1ccccc1)c1ccc(NC(=O)C(F)(F)F)cc1`, the max response is reported as 1.13% (inactive).
